# Experimental data from PubChem BioAssay (NCATS).
# Records with an inconclusive call do not appear. The source made the active and inactive calls. Unless noted, the call rests on the fitted dose curve; in most records, active means well fitted curve in either direction with a large enough effect (not every such curve was filed as active); inconclusive means small, poorly fitted or top-dose-only effect, or another doubt; inactive means flat fitted curve, though single readings scatter.
# Legend:
# [1] = biological target: Lysosomal acid glucosylceramidase (Homo sapiens) (UniProt P04062); test: Glucocerebrosidase-p2 (AID 348; in the data active means potency below about 10 µM; further: potency means the concentration at half of the fitted maximal effect); conditions: purified GBA, blue fluorogenic substrate, 40 min
# Lysosomal acid glucosylceramidase (Homo sapiens), sequence (P04062 whole entry, looked up): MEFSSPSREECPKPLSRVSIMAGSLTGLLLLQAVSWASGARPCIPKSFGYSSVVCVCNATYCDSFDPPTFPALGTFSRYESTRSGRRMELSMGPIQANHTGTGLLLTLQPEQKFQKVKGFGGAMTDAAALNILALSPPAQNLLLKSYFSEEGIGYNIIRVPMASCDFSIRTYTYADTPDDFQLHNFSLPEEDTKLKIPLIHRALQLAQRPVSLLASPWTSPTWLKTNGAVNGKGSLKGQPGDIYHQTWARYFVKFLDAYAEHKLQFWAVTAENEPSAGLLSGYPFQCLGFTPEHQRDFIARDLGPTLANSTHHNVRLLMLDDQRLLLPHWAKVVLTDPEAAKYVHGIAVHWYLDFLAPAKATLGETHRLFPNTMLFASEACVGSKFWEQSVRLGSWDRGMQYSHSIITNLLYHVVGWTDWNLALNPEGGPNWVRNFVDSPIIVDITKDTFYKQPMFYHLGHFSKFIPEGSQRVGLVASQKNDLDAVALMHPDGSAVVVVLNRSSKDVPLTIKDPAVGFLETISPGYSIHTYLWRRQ
# Outline: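 Normal human glucocerebrosidase (0.2 nM) with blue fluorogenic substrate (80 uM final) in citrate/phosphate pH 5.9 with 10mM sodium taurocholate, 0.01% tween-20; 40 min RT, NaOH/glycine stop; fluorescence Ex 365/Em 440; AC50 from a titration from 0.6 nM upwards.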
# [2] = AP1 Signaling Pathway (AID 357); conditions: ME-180 AP-1-bla reporter, EGF-induced, beta-lactamase ratio, 5 h; at 7.69 µM (top of the series) unless noted;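 further: ME-180 reporter cells stimulated with EGF at its EC50 level; on the % scale 0 is the no-effect control and ±100 the full control effect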
# Outline: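 In this screen, ME-180 cells in Opti-MEM with 0.5% dialyzed FBS received EC50 EGF and compound titrations for 5 h. AP-1 reporter beta-lactamase was detected via CCF4 ratio, giving AC50 for positive and negative modulators.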
# [3] = biological target: Cytochrome P450 1A2 (Homo sapiens) (UniProt P05177); test: p450-cyp1a2 (AID 410; calls by dose curve; further: potency means the concentration at half of the fitted maximal effect;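 on activity change, negative = inhibition: -100% = full effect of reference inhibitor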); conditions: recombinant CYP1A2, luciferin-ME demethylation, luminescence; series mostly up to 57 µM
# Cytochrome P450 1A2 (Homo sapiens), sequence (P05177 whole entry, looked up): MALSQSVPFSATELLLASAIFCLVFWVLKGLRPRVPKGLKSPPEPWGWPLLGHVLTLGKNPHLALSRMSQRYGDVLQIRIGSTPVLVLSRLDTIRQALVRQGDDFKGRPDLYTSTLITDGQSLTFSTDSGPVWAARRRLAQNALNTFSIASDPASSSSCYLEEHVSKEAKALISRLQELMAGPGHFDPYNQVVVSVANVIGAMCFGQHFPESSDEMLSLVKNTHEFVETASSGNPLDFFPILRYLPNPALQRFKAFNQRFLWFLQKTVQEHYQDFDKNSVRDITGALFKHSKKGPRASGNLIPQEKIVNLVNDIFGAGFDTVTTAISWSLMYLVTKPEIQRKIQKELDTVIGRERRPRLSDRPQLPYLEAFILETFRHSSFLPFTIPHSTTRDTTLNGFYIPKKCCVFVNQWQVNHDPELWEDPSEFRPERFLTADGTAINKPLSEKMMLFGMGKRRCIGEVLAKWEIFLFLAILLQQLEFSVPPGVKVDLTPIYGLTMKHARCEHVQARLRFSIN
# Outline: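 Luminescent demethylation readout: Luciferin-ME (100uM, equal to Km) turned over by 20nM CYP1A2 for 60 min at room temperature after NADPH regeneration addition, following 10 min compound preincubation. Normalization used 57 uM furafylline as full inhibition.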
# [4] = NFAT Signaling Pathway (AID 444); conditions: Jurkat NFAT-bla M1, carbachol, beta-lactamase ratio, 5 h; at 7.69 µM (top of the series) unless noted;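 further: carbachol stimulus at about its EC50 of 1 µM final; on the % scale 0 is the no-effect control and ±100 the full control effect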
# Outline: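 Jurkat cells with NFAT-driven β-lactamase reporter and co-expressed M1 receptor, stimulated with carbachol (final 1 uM, ~EC50), compound titration, 5 h at 37 °C. CCF4 loaded 1 h at RT; 460/530 nm ratio gave %activity and AC50.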
# [5] = Stat Signaling Pathway (AID 446); conditions: ME-180 (cervical carcinoma) SIE beta-lactamase reporter, IL-6 stimulated, 5 h; at 7.69 µM (top of the series) unless noted;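 further: ME-180 cervical cancer cells given 40 pM IL-6 alongside compound; SIE-controlled beta-lactamase reporter measured as 460/530 nm FRET emission ratio; on the % scale 0 is the no-effect control and ±100 the full control effect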
# Outline: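 Normalization used AC90 stimulation (300 pM IL-6) and AC90 inhibition (125 nM pan-JAK inhibitor at 40 pM IL-6). The underlying signal is SIE-driven beta-lactamase in ME-180 cells after 5 h IL-6 exposure with compound.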
# [6] = biological target: Glucocorticoid receptor (Homo sapiens) (UniProt P04150); test: GR-EFC Redistribution (AID 451; calls by dose curve; further: potency means the concentration at half of the fitted maximal effect); conditions: CHO-K1 GR-EFC translocation, beta-gal luminescence, 2 h
# Glucocorticoid receptor (Homo sapiens), sequence (P04150 whole entry, looked up, the tested form may be a part): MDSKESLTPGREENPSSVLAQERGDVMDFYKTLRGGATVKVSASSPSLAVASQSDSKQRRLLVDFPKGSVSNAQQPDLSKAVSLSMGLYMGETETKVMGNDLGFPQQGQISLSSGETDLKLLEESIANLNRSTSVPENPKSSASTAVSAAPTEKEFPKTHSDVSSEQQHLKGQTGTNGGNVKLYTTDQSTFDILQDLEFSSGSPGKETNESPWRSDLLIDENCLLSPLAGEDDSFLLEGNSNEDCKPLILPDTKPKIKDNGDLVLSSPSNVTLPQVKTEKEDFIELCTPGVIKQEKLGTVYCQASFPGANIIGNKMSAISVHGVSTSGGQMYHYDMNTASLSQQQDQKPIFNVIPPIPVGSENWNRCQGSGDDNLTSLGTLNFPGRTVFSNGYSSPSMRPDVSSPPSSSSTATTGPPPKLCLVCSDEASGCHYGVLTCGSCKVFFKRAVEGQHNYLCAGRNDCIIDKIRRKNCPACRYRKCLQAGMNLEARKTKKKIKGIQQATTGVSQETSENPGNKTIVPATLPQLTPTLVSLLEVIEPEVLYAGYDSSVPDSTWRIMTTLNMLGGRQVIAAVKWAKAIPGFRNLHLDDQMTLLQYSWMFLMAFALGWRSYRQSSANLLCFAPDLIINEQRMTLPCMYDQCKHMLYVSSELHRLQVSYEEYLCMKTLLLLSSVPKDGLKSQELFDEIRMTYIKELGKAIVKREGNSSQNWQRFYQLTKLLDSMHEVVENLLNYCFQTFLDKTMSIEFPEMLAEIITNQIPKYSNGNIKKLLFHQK
# Outline: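 CHO-K1 cells expressing nuclear EA and GR-ED fragments of b-gal; compounds titrated up to 46 uM final, 2 h at 37 C. GR nuclear translocation read as complemented b-gal luminescence after 1 h RT detection.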
# [7] = biological target: Mitogen-activated protein kinase 10 (Mus musculus) (UniProt Q61831); test: JNK3 AlphaScreen Assay (AID 530); conditions: JNK3 lysate, c-Jun phosphorylation; series mostly up to 57.1 µM;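 further: kinase came from lysate of stimulated human HepG2 cells; signal reports phosphorylation of biotinylated GST-cJun 1-79 at Ser73 with 10 µM ATP; on the % scale 0 is the no-effect control and ±100 the full control effect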
# Outline: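 Activity was read by AlphaScreen after JNK3-containing HepG2 lysate (cytokine pre-activated) phosphorylated biotinylated GST-cJun with 10 uM ATP at room temperature. Phospho-Ser73 cJun antibody with Protein-A acceptor beads provided detection.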
# [8] = biological target: 3',5'-cyclic-AMP phosphodiesterase 4B (Homo sapiens) (UniProt Q07343); test: qHTS Assay for Inhibitors of PDE-IV (AID 607; active means well fitted activation curve with a large enough effect in the main read-out, with a control signal flat, not every such curve was filed as active; further: % of control where 0% means no effect); conditions: HEK293 ACTOne CNG channel cells, membrane potential fluorescence; series mostly up to 22.9 µM
# 3',5'-cyclic-AMP phosphodiesterase 4B (Homo sapiens), sequence (Q07343 whole entry, looked up): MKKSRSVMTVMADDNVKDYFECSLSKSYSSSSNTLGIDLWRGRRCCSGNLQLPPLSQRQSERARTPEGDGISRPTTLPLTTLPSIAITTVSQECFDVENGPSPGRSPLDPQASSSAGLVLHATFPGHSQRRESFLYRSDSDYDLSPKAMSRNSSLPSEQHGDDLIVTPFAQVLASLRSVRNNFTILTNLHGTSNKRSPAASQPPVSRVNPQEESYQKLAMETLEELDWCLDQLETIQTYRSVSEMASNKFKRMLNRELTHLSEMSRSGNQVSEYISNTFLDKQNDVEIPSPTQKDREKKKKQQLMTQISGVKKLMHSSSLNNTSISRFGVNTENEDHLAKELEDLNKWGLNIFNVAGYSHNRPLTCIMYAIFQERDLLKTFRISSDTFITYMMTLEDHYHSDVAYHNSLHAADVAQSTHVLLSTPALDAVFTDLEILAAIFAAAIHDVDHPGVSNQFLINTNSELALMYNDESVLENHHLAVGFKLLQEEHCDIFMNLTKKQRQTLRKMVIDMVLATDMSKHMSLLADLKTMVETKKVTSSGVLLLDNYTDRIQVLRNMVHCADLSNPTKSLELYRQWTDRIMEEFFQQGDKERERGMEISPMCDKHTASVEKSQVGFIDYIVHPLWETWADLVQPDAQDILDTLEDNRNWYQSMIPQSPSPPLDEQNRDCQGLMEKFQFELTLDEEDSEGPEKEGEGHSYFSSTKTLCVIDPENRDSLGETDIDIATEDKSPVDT
# Outline: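 HEK293 ACTOne cells with CNG channel (1000/well), endogenous PDE4; membrane potential dye, compounds up to 22.9 uM final. Fluorescence Ex 535/Em 590; RO 20-1724 (100 uM final) as reference.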
# [9] = qHTS Assay for Lipid Storage Modulators (AID 1519; calls by dose curve); conditions: Drosophila S3 cells, BODIPY lipid droplet/cell ratio, laser cytometry, cells loaded with oleic acid; for activity change, negative = inhibition: at 57.5 µM (top of the series)
# Outline: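 Cells seeded at 5,000 per well were treated with compounds over a concentration series and loaded with oleic acid (400 uM, as added). Lipid droplet fluorescence (488 nm excitation, 500-530 nm channel) was read by laser-scanning cytometry and normalized to 20 uM Triacsin C.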
# [10] = Primary qHTS for small molecule stabilizers of the endoplasmic reticulum resident proteome: Secreted ER Calcium Modulated Protein (SERCaMP) assay (AID 1508630; active means well fitted curve in the direction sought with a large enough effect; an effect the other way counts as inactive or inconclusive; further: on the % scale 0 is the no-effect control and ±100 the full control effect); conditions: SH-SY5Y GLuc-SERCaMP (Gaussia luciferase released on ER calcium loss) secretion, thapsigargin, luminescence; series mostly up to 38.4 µM
# Outline: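 The SH-SY5Y reporter protocol was run at 3 concentrations up to 38.3 uM (primary) or 11 concentrations (follow-up): 16 h compound, 100 nM thapsigargin for 4 h, then extracellular luciferase luminescence.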
# [11] = biological target: Cytochrome P450 3A4 (Homo sapiens) (UniProt P08684); test: qHTS Assay for Inhibitors and Substrates of Cytochrome P450 3A4 (AID 884; active means well fitted curve in the direction sought with a large enough effect; an effect the other way counts as inactive or inconclusive; further: potency means the concentration at half of the fitted maximal effect; nearly all actives have a fitted effect of over 50% in size); conditions: recombinant CYP3A4, Luciferin-PPXE luminescence; series mostly up to 57.1 µM
# Cytochrome P450 3A4 (Homo sapiens), sequence (P08684 whole entry, looked up): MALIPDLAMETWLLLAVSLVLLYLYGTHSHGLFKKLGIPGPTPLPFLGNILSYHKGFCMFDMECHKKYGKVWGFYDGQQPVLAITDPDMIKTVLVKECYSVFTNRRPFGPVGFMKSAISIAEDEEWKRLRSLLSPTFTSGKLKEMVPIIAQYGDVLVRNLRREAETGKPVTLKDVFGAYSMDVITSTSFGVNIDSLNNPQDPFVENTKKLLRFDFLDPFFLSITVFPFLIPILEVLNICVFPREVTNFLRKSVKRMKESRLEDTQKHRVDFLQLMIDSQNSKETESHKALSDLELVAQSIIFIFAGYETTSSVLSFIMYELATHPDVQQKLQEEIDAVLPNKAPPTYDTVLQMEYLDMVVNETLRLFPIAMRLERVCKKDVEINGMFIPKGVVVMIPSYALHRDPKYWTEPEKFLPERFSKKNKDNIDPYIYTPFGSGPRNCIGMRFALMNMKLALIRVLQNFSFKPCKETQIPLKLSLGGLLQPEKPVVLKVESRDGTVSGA
# Outline: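 Luminescent readout of luciferin produced by CYP3A4 (20 nM) dealkylation of Luciferin-PPXE, 25 uM (its KM). NADPH-driven reaction ran 60 min at RT after 10 min compound preincubation; data scaled to 57 uM ketoconazole as 100% inhibition.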
# [12] = biological target: Cytochrome P450 3A4 (Homo sapiens) (UniProt P08684); test: qHTS Assay for Activators of Cytochrome P450 3A4 (AID 885; active means well fitted curve in the direction sought with a large enough effect; an effect the other way counts as inactive or inconclusive; further: nearly all actives have a fitted effect of over 65% in size); conditions: recombinant CYP3A4, Luciferin-PPXE luminescence, 60 min; series mostly up to 57.1 µM
# Outline: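 Human CYP3A4 dealkylates Luciferin-PPXE to luciferin, which luciferase detection converts to light. Substrate was at its KM (25uM), buffer 200mM KPO4, reaction 60 min at RT.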
# [13] = Confirmation and Secondary Assay for Modulators of Hemoglobin Beta Chain Splicing at IVS2 654 locus (AID 910; active means well fitted curve in the direction sought with a large enough effect; an effect the other way counts as inactive or inconclusive;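 further: HeLa cells stably carrying EGFP split by mutant beta-globin IVS2-654 intron; % of control where 0% means no effect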); conditions: HeLa EGFP-654 splicing reporter, GFP fluorescence, 48 h; series mostly up to 38.3 µM
# Outline: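 HeLa cells stably expressing EGFP interrupted by β-globin IVS2-654 intron, seeded overnight in Opti-MEM/2% FCS, then treated 2 days at 37 °C. Restored splicing read as total peak GFP intensity per well by laser scanning cytometry (488 nm excitation, 500–520 nm emission); 500 nM antisense PNA as control.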
# [14] = Confirmation and Secondary Assay for Modulators of Hemoglobin Beta Chain Splicing at IVS2 705 locus (AID 930; active means well fitted curve in the direction sought with a large enough effect; an effect the other way counts as inactive or inconclusive;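 further: HeLa cells stably expressing the EGFP-705 splicing reporter; GFP fluorescence per well restored by corrected splicing of the IVS2-705 intron in EGFP; % of control where 0% means no effect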); conditions: HeLa EGFP-705 splicing reporter, GFP fluorescence, 48 h; series mostly up to 38.3 µM
# Outline: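 HeLa EGFP-705 reporter; 500 cells/well, o/n 37C 5% CO2; cpd 2 d; 488 ex/500-520 em laser scan; total peak GFP intensity/well. Ref: 500 nM […] antisense PNA.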
# [15] = biological target: Ubiquitin carboxyl-terminal hydrolase 1 (Homo sapiens) (UniProt O94782); test: Inhibitors of USP1/UAF1: Pilot qHTS (AID 504865; active means well fitted curve in the direction sought with a large enough effect; an effect the other way counts as inactive or inconclusive;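 further: rhodamine fluorescence freed from ubiquitin-rhodamine substrate followed over time; top concentration of the series differs between compounds; on the % scale 0 is the no-effect control and ±100 the full control effect; nearly all actives have a fitted effect of over 35% in size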); conditions: purified USP1/UAF1, Ub-rhodamine cleavage fluorescence; series mostly up to 54.9 µM
# Ubiquitin carboxyl-terminal hydrolase 1 (Homo sapiens), sequence (O94782 whole entry, looked up): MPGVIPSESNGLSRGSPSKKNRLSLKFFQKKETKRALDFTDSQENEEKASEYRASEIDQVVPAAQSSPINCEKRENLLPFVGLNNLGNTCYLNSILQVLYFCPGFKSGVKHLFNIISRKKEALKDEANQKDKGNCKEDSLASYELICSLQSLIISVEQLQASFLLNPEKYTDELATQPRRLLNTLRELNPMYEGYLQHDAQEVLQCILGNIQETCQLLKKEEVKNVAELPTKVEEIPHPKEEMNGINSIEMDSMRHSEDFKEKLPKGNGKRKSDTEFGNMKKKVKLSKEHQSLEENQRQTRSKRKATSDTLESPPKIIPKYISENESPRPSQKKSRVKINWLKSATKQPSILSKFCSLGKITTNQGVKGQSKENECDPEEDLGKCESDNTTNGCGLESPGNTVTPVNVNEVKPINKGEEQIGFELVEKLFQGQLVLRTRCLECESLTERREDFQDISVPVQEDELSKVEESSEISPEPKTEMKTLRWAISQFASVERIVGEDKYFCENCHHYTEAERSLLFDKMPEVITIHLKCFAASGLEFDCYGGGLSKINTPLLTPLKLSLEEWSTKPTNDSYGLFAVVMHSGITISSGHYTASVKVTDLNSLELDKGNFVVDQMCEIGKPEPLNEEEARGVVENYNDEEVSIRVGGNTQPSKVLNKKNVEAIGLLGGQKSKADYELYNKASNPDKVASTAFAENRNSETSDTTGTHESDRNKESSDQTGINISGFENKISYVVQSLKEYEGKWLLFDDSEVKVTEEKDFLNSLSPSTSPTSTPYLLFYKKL
# Outline: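 Enzyme-free wells gave the negative control, while test wells held 1nM USP1/UAF1 preincubated with compound for 15 min at room temperature. Ub-Rho at 150nM final started the reaction, and fluorescence at 480/540 nm was recorded kinetically.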
# [16] = measured here: cell count channel max response
# [17] = measured here: lipid channel max response
SMILES,Potency [1],"activity change, negative = inhibition [2]",Potency [3],"activity change, negative = inhibition [4]","activity, negative = inhibition [5]",Potency [6],outcome [7],Potency [8],"activity change, negative = inhibition [9]","max response [9, 16] [%]","max response [9, 17] [%]",Potency [10],Potency [11],Potency [12],outcome [13],outcome [14],Potency [15]
O=C(c1csnn1)N1CCC2(CCCN(Cc3cc(C(F)(F)F)cc(C(F)(F)F)c3)C2)CC1,> 11.4 µM (inactive),10.6% (inactive),12.6 µM (active),10.5% (inactive),3.73% (inactive),> 46 µM (inactive),inactive,inactive,-5.5% (inactive),21.4,17.2,inactive,–,–,–,–,–
COC(=O)N1CCC2(CC1)CN(c1cccc(-c3ccccc3)c1)C2,> 11.4 µM (inactive),-12.5% (inactive),inactive,-3.27% (inactive),4.85% (inactive),> 46 µM (inactive),inactive,inactive,4.36% (inactive),23.2,29.4,inactive,–,–,–,–,–
CC(=O)N1CCC2(CC1)CN(Cc1ccccc1)C2,> 11.4 µM (inactive),9.85% (inactive),inactive,0.306% (inactive),-5.51% (inactive),> 46 µM (inactive),inactive,inactive,-0.469% (inactive),-1.63,-1.86,inactive,–,–,–,–,–
COc1ccccc1-c1cc(NCc2cccnc2)ncn1,> 11.4 µM (inactive),-6.59% (inactive),0.316 µM (active),-4.97% (inactive),0.807% (inactive),> 46 µM (inactive),inactive,–,4.96% (inactive),9.53,19.3,inactive,5.01 µM (active),inactive,inactive,inactive,inactive
CC(C)NC(=O)N1CCC2(CC1)CCN(C(=O)c1csnn1)CC2,> 11.4 µM (inactive),-2.2% (inactive),inactive,6.85% (inactive),-6.49% (inactive),> 46 µM (inactive),inactive,inactive,1.46% (inactive),-0.0052,5.7,inactive,–,–,–,–,–
Cc1noc(C)c1C(=O)N1CCC2(CC1)CN(c1ncccn1)C2,> 11.4 µM (inactive),-8.73% (inactive),inactive,13.3% (inactive),2.57% (inactive),> 46 µM (inactive),inactive,inactive,6.33% (inactive),15.3,24.4,inactive,–,–,–,–,–
COc1ccc(NC(=O)N2CCC3(CC2)CCN(C(=O)c2cnccn2)CC3)cc1,> 11.4 µM (inactive),-11.1% (inactive),10 µM (active),9.86% (inactive),0.353% (inactive),> 46 µM (inactive),inactive,inactive,7.44% (inactive),7.1,18.9,inactive,–,–,–,–,–
O=C(Nc1ccccc1)N1CCC2(CC1)CCN(C(=O)c1cnccn1)CC2,> 11.4 µM (inactive),-8.59% (inactive),inactive,11.9% (inactive),2.97% (inactive),> 46 µM (inactive),inactive,inactive,6.14% (inactive),7.98,21.7,inactive,–,–,–,–,–
COC(=O)N1CCC[C@@]2(CCN(C(=O)Nc3ccccc3)C2)C1,> 11.4 µM (inactive),-3.51% (inactive),12.6 µM (active),8.29% (inactive),-0.455% (inactive),> 46 µM (inactive),inactive,inactive,3.74% (inactive),-3.53,3.51,inactive,–,–,–,–,–
O=C(Nc1cccc(F)c1)N1CCC2(CCNCC2)CC1,> 11.4 µM (inactive),-5.25% (inactive),inactive,-3.25% (inactive),-4.9% (inactive),> 46 µM (inactive),inactive,inactive,2.6% (inactive),17.4,23.2,inactive,–,–,–,–,–
O=C(Nc1ccccc1)N1CC[C@@]2(CCCN(C(=O)c3ccco3)C2)C1,> 11.4 µM (inactive),-6.95% (inactive),10 µM (active),4.43% (inactive),-3.48% (inactive),> 46 µM (inactive),inactive,inactive,0.607% (inactive),5.04,7.34,inactive,–,–,–,–,–
COCC(=O)N1CCC2(CC1)CCN(c1ccccn1)CC2,> 11.4 µM (inactive),-16.4% (inactive),inactive,-3.68% (inactive),-8.73% (inactive),> 46 µM (inactive),inactive,inactive,2.07% (inactive),0.785,4.41,inactive,–,–,–,–,–
CC(C)NC(=O)N1CC[C@@]2(CCCN(S(C)(=O)=O)C2)C1,> 11.4 µM (inactive),-5.61% (inactive),inactive,0.961% (inactive),-2.56% (inactive),> 46 µM (inactive),inactive,–,0.109% (inactive),4.25,3.89,inactive,–,–,–,–,–
Cn1cccc1C(=O)N1CCC2(CCN(C(=O)Nc3cccc(F)c3)CC2)CC1,> 11.4 µM (inactive),-12.6% (inactive),inactive,15.8% (inactive),-3.96% (inactive),> 46 µM (inactive),inactive,inactive,6.54% (inactive),18.2,25.2,inactive,–,–,–,–,–
COCC(=O)N1CCC2(CC1)CCN(C(=O)Nc1ccc(OC)cc1)CC2,> 11.4 µM (inactive),-6.71% (inactive),inactive,6.08% (inactive),-0.498% (inactive),> 46 µM (inactive),inactive,inactive,4.36% (inactive),13.2,20.1,inactive,–,–,–,–,–
